Records with an inconclusive call do not appear. Values without a mark were called inactive. Activity calls are given as the source filed them. Calls follow the shape of the dose curve; as a rule, active = well fitted curve in the direction sought with a large enough effect; inconclusive = small, poorly fitted or top-dose-only effect, or another doubt; inactive = no such curve, though single readings can be large; an effect the other way counts as inactive or inconclusive.
Tests used:
[1] = Primary qHTS for inhibitors of nuclear receptor binding SET domain protein 2 (NSD2) in an RCH-ACV wild type WT cells (2C) (AID 1645877); settings: RCH-ACV NSD2 WT (2C) viability, CellTiter-Glo, 72 h; series mostly up to 44.9 µM
[2] = Primary qHTS for inhibitors of nuclear receptor binding SET domain protein 2 (NSD2) in an isogenic RCH-ACV NSD2 p.E1099K mutant (9B) (AID 1645876); settings: RCH-ACV (leukaemia line) NSD2 E1099K (9B) viability, CellTiter-Glo, 72 h; series mostly up to 44.9 µM
% is scaled to controls: 0 for no effect and ±100 for the full control effect; potency is read from the fitted curve at half-maximal effect.
Also: nearly all actives have a fitted effect of over 70% in size.

## O=C(NC[C@H](O)CO)c1ccncc1Nc1ccc(I)cc1F
[1]
  Potency: 16.6 µM (active)

## CN(C)N=Nc1nc[nH]c1C(N)=O
[2]
  Potency: 2.95 µM (active)
[1]
  Potency: 3.72 µM (active)

## CCC[C@H](N[C@@H](C)C(=O)N1[C@@H]2CCCC[C@H]2C[C@H]1C(=O)O)C(=O)OCC
[2]
  Potency: inactive
[1]
  Potency: inactive

## CN(C)S(=O)(=O)c1ccc2c(c1)C(=Cc1cc3c([nH]1)CCCC3)C(=O)N2
[1]
  Potency: 2.95 µM (active)

## Cc1ccc2c(c1)C(=O)[C@]1(O)CCN(c3ccccc3)C1=N2
[1]
  Potency: 23 µM (active)

## NCC1CCC(C(=O)O)CC1 (stereo unspecified)
[2]
  Potency: inactive
[1]
  Potency: inactive

## Nc1ccn([C@@H]2O[C@H](CO)[C@@H](O)[C@H]2O)c(=O)n1
[1]
  Potency: inactive

## OC(c1cc(C(F)(F)F)nc2c(C(F)(F)F)cccc12)C1CCCCN1 (stereo unspecified)
[2]
  Potency: 11.8 µM (active)
[1]
  Potency: 13.2 µM (active)

## COc1ccc2c(c1)c(C1=C(c3c[nH]c4ccccc34)C(=O)NC1=O)cn2CCCN(C)C
[2]
  Potency: 7.42 µM (active)
[1]
  Potency: 6.61 µM (active)

## Cc1ccc(C(=O)N(CCCN)[C@@H](c2nc3cc(Cl)ccc3c(=O)n2Cc2ccccc2)C(C)C)cc1
[2]
  Potency: 0.0132 µM (active)
[1]
  Potency: 0.0132 µM (active)

## O=C(Nc1cccc(Cl)c1)Nc1ncc(CCNc2ncnc3ccsc23)s1
[2]
  Potency: 1.86 µM (active)
[1]
  Potency: 0.0295 µM (active)

## CCC(=O)NCC[C@@H]1CCc2ccc3c(c21)CCO3
[2]
  Potency: inactive
[1]
  Potency: inactive

## CN(C)c1ccccc1CN1CCCN(Cc2ccccc2N(C)C)C1c1ccncc1
[2]
  Potency: 14.8 µM (active)
[1]
  Potency: 10.5 µM (active)

## N#Cc1c(N(CC(=O)O)CC(=O)O)sc(C(=O)O)c1CC(=O)O
[2]
  Potency: inactive
[1]
  Potency: inactive

## CS(=O)(=O)c1ccc(C2=C(c3ccccc3)C(=O)OC2)cc1
[2]
  Potency: inactive
[1]
  Potency: inactive

## CCCC1OC2C[C@@H]3[C@H]4CCC5=CC(=O)C=C[C@]5(C)[C@H]4C(O)C[C@]3(C)[C@]2(C(=O)CO)O1 (stereo partly specified)
[1]
  Potency: 0.0053 µM (active)

## N[C@@H](CC(=O)N1CCn2c(nnc2C(F)(F)F)C1)Cc1cc(F)c(F)cc1F
[2]
  Potency: inactive
[1]
  Potency: inactive

## CC(C)C[C@@H](N)[C@H](O)C(=O)N[C@H](C(=O)N[C@H](C(=O)N[C@@H](CC(=O)O)C(=O)O)C(C)C)C(C)C
[2]
  Potency: inactive
[1]
  Potency: inactive

## COc1cccc(OC)c1-c1cc(C(=O)NC2(C(=O)O)C3CC4CC(C3)CC2C4)nn1-c1ccnc2cc(Cl)ccc12 (stereo unspecified)
[1]
  Potency: inactive

## CN[C@@H](C)[C@H]1[C@H](O)C[C@@]2(C)[C@@H]3CC[C@H]4C(C)(C)[C@@H](NC)CC[C@@]45C[C@@]35CC[C@]12C
[2]
  activity change, negative = viability loss: 5.77% [at 9.23 µM]
[1]
  activity change, negative = cell killing: -13.6% [at 9.23 µM]

## O=C1NC(=O)C(c2cnc3ccccn23)=C1c1cn2c3c(cccc13)CN(C(=O)N1CCOCC1)CC2
[2]
  Potency: 0.0148 µM (active)
[1]
  Potency: 0.0148 µM (active)

From PubChem BioAssay (NCATS)
